Bioassay records as filed in PubChem.
RGS4 inh – inhibitors of human regulator of G protein signaling 4; P49798; Transcreener GDP fluorescence polarization, RGS4-accelerated GTP hydrolysis; Potency, µM (top dose mostly 114 µM), for inactives: at the highest dose activity change, negative = inhibition, usual class: inhibitors; 390,000 compounds, 0.039% hits; AID 504845; also: potency is read from the fitted curve at half-maximal effect; % is scaled to controls: 0 for no effect and ±100 for the full control effect; nearly all actives have a fitted effect of over 75% in size
Target sequence (P49798 whole entry, looked up): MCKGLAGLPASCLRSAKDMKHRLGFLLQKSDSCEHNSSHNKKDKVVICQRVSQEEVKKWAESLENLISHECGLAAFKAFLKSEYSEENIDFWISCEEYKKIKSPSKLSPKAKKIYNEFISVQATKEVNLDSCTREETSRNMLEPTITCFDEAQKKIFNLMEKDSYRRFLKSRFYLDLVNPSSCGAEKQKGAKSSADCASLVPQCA
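MLSMR compounds (23 nl, pin-transferred) preincubated 10 min at room temperature with a 500nM (2x) first reagent, then RGS4 at 900nM (2x) plus Transcreener GDP mix added; fluorescence polarization (620/688 nm) read before and after 90 min at 30 °C.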
LDHA block – inhibitors of human lactate dehydrogenase A. P00338. purified LDHA, NADH/diaphorase-resazurin fluorescence; hits give low values. activity change, % (values are at about 110 or 230 µM). 480,000 compounds, 0.15% hits. AID 1347041; in the data active = activity change below about -30%; inconclusive = mostly about -25% to -30%;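 also: plate controls were DMSO wells for no effect and wells without enzyme for full effect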
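Human LDH5 at 2 nM final in Tris HCl pH 7.4 with 0.06 mM NADH and 0.2 mM pyruvate, reacted 5 minutes at room temperature. Remaining NADH coupled via diaphorase/resazurin; resorufin fluorescence read at 0 and 20 minutes, normalized to enzyme-free and DMSO wells.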
BRCA1 expr act – increases BRCA1 expression | 380,000 compounds, 1.1% hits | MCF7-BRCA1-FFLuc reporter, luminescence, 48 h; response scale: scaled: vehicle 0%, 10 µM genistein 100% | Potency, µM (titrated, usually from 46.1 µM), for inactives: top-dose activation, actives largely listed as activators | AID 624202; also: potency is read from the fitted curve at half-maximal effect; nearly all actives have a fitted effect of over 80% in size
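Compounds are tested at multiple concentrations on MCF7 BRCA1-luciferase reporter cells seeded at 2000 per well; after 48 h, a single luminescence end-point is taken and curves fitted to the normalized data.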
p53 reactivation – restores transcriptional activity of mutant p53 | Potency, µM (highest dose often 92.2 µM), inactives show at the highest dose activity change, positive = activation, usual class: activators | H1299 p53-A138V BP100-luciferase reporter, luminescence, 24 h | AID 504706 | 320,000 compounds, 0.063% hits; also: potency is read from the fitted curve at half-maximal effect; % of control where 0% means no effect; nearly all actives have a fitted effect of over 45% in size
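H1299 (p53-null), stable ts p53-A138V + BP100-Luc; 1000 cells/well, Opti-MEM/10% FBS; cpd 4 pt, 1:5; 24 h, 37 deg C, 5% CO2; detection reagent 10 min RT; luminescence.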
PTHR1 ag – activates the human parathyroid hormone receptor PTHR1; Q03431; HEK293 GP2 PTHR1 cells, GloSensor cAMP luminescence, 1 h; Potency, µM (series often up to 115 µM), for the others: at the highest dose activation, most hits filed as activators; 410,000 compounds, 0.075% hits; AID 743266; also: potency is read from the fitted curve at half-maximal effect; nearly all actives have a fitted effect of over 55% in size
Target sequence (Q03431 whole entry, looked up): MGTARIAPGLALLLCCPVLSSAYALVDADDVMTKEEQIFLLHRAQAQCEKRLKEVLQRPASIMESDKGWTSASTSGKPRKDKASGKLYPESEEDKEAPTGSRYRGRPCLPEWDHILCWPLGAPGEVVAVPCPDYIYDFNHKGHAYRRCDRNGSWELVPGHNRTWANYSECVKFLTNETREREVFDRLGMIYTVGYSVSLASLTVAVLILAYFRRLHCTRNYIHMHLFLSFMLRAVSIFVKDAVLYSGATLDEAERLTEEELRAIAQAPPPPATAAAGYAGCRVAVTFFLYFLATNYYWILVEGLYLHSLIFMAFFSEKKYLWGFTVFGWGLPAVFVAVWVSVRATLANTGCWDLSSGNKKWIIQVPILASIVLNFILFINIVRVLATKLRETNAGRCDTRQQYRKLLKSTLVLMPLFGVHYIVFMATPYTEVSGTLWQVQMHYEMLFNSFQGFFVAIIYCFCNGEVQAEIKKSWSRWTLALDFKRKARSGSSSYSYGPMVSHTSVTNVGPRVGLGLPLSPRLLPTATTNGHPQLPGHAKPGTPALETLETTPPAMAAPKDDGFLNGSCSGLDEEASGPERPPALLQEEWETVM
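HEK-293-derived GP2 cells expressing PTHR1 and a GloSensor cAMP reporter, 3,000/well, plated overnight, given luciferin plus IBMX (each 0.5 mM as added) for 1 h at 37 °C, then compound for 1 h at 37 °C. Luminescence was read after 15 min at room temperature.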
Starred values were filed as active, the others as inactive; i = inactive; ? = inconclusive; nt = no result given; ! = not active in a repeat; [ ] = dose if it differs, or a comment. Sampled rows, rich in hits. Any-hit rate of the full collection: about 1.1%. Unless noted, calls follow the shape of the dose curve; as a rule, active = well fitted curve in the direction sought with a large enough effect; inconclusive = small, poorly fitted or top-dose-only effect, or another doubt; inactive = no such curve, though single readings can be large; an effect the other way counts as inactive or inconclusive.

SMILES	RGS4 inh	LDHA block	BRCA1 expr act	p53 reactivation	PTHR1 ag
O=C(CC1CC2CCC1C2)OCC(=O)c1ccc2c(c1)OCO2 (configuration not stated)	nt	5.9	nt	nt	nt
CCN(CC)C(=O)Cn1cc(S(=O)(=O)CC(=O)Nc2ccc3c(c2)OCCO3)c2ccccc21	-29.6%	1.8	11.2µM*	13.9%	-22.4%
CC1SCC(NC(=O)c2ccc(Cl)cc2)CS1 (configuration not stated)	-14.2%	-5.6	11.2µM*	29.4%	-1.9%
O=C(COc1cc(O)c2c(=O)cc(-c3ccccc3)oc2c1)N1CCCCC1	nt	8.1	nt	nt	nt
O=C(CSc1ncnc2nc[nH]c12)c1ccccc1	-6.3%	-8.1	73.3%	?	-39.6%[57.5 µM]
Cc1ccc(Sc2ccc(NC(=O)c3cccc(C)c3C)cc2)c(C)c1	nt	-1.2	nt	nt	nt
Nc1nc(Nc2ccccc2)sc1C(=O)c1ccc(Cl)cc1	nt	6.5	nt	nt	nt
CCOc1ccc2oc(=O)cc(CN3CCN(c4ccccc4)CC3)c2c1	30.7%	-30.2*!	nt	nt	-44.5%
Nc1c(-c2ccc(Cl)cc2)cnn1-c1ccccc1	-2.0%	-1.2	?	?	-21.7%
CCCC(=O)n1nc(NCc2ccc(OCC)cc2)nc1NCc1ccc(OCC)cc1	nt	-4.6	nt	nt	nt
Cc1cccc(C(C)C)c1NC(=O)c1cnc2ccccc2n1	nt	-4.8	nt	nt	nt
Cc1ccc2cc3cc(C(=O)NC4CC4)oc3nc2c1	-17.2%	0.8	58.7%	?	-17.2%
Oc1c(Cl)cc(Cl)cc1C1=NNC(c2ccc(Cl)cc2)C1 (configuration not stated)	-48.1%	-2.7	-47.0%	-6.3%	-25.7%
CCOC(=O)c1ccc(NC(=O)CCn2nnc3ccccc32)cc1	-42.5%	-3.7	34.2%	12.5%	-3.5%
Cc1ccc(-n2ncc3c(Nc4cccc(C)c4)ncnc32)cc1	-8.0%	2.1	2.82µM*	nt	i
NS(=O)(=O)c1ccc(NC(=O)Cn2ncc3c2-c2ccccc2OC3)cc1	-6.0%	-33.5*	3.7%	-1.1%	i
C=CCSc1n[nH]c(-c2ccc(OCCC)cc2)n1	-21.6%	1.8	3.55µM*	?	-33.8%[57.5 µM]
Cc1cc(/C=C/C(=O)c2ccccc2F)cc(C)c1O	nt	1.2	nt	nt	nt
COCCn1c(C)cc(C(=O)COC(=O)c2ccc(S(=O)(=O)N(C)C)cc2)c1C	-11.7%	-5.3	0.9%	0.5%	-8.5%
O=C(Cc1ccc(F)cc1)Nc1nccs1	25.3%	-4.3	5.3%	-18.2%	-18.2%
O=C(NCCc1ccccc1)c1n[nH]c2ccccc12	-9.1%	-2.6	3.16µM*	?	-33.2%
Brc1ccc(CNc2ccc3ncccc3c2)cc1	-34.8%	4.6	8.91µM*	20.2%	-21.1%
Cc1cccc(-c2nc3n(CC(=O)N4CCCCCC4)c(C)cc(=O)n3n2)c1	nt	-30.7*	nt	nt	nt
Cc1ccc2c(=O)cc(C(=O)N3CCN(c4cccc(Cl)c4)CC3)oc2c1C	nt	9.9	nt	nt	nt
COc1cccc(-c2nnc(-c3ccco3)o2)c1	?	-5.2	35.8%	39.8µM*	-23.9%
SMILES	RGS4 inh	LDHA block	BRCA1 expr act	p53 reactivation	PTHR1 ag
CCOC(=O)c1cc2cc(OC)ccc2[nH]1	-12.0%	-1.9	5.62µM*	?	-29.5%[57.5 µM]
Cc1ccc(C)n1-c1ccc(-c2nnco2)cc1	nt	nt	nt	15.3%	nt
Cc1ccc(-c2nc(C#N)c(NCCc3ccccn3)o2)cc1	-1.7%	-5.0	3.55µM*	?	-29.6%[57.5 µM]
Cc1ccc(-c2csc(NC(=O)COC(=O)c3cccc(S(=O)(=O)N4CCOCC4)c3)n2)cc1	12.8%[56.9 µM]	0.3	5.01µM*	?	-16.9%[57.5 µM]
COc1ccc(/C=N/NC(=O)CC(=O)N/N=C/c2ccc(OC)cc2)cc1	8.2%	-5.6	-2.8%	-5.2%	-16.3%
O=C(CC1CCCC1)Nc1nc2ccccc2[nH]1	-5.4%[11.4 µM]	-1.0	3.16µM*	18.7%	i
O=C(CSc1ccc(-c2cccs2)nn1)c1cccs1	-15.5%	-1.7	11.2µM*	21.8%	-9.6%
Cc1ccc(C(=O)C(Cl)c2ccc(C)cc2)cc1 (configuration not stated)	nt	-3.6	nt	nt	nt
COc1cc(Cl)ccc1OCc1cc(C(=O)N2C[C@H]3CC[C@H]2C3)no1	-5.1%	2.6	11.2µM*	?	-30.1%
COC(=O)c1c(C)[nH]c(C(=O)OCc2ccc(F)cc2)c1C	-33.3%	-2.8	4.47µM*	?	i
Fc1cc(Br)ccc1COc1ccc(-c2nnco2)cc1	8.3%	-2.8	6.31µM*	?	-9.0%
Nc1ncnc2c1ncn2C1O[C@H](CO)[C@@H](O)[C@@H]1O (some centres not stated)	22.1%	-9.7	-28.1%	-5.1%	-6.4%
Fc1ccc(/C=C/c2nnc(-c3cccs3)o2)cc1	28.8%	-7.2	2µM*	?	-0.5%
CCCc1ccc(Oc2cc(Cl)nc(N)n2)cc1	-5.7%	-7.2	81.8%	15.3%	i
Cc1ccccc1-c1nnc(Cc2ccccc2)o1	-3.6%	5.7	2.82µM*	?	-5.1%
O=C(N/N=C/c1cc([N+](=O)[O-])ccc1O)c1ccc(COc2ccc3c(c2)CCC3)o1	-13.6%	-18.6	-27.2%	15.4%	-6.2%
CCCOc1ccc(/C=N/Nc2ccccn2)cc1OC	-12.1%	-1.8	67.6%	10.2%	-5.2%
C(=N\Nc1nc2ccccc2[nH]1)/c1c[nH]c2ccccc12	-13.7%	-2.0	-8.9%	25.1µM*	-24.7%
COc1ccc(OCC(=O)Nc2nc3ccccc3[nH]2)cc1	-7.3%	-4.0	10µM*	?	-6.3%[57.5 µM]
CS(=O)(=O)N1CCc2cc(C(=O)OCC(=O)c3ccccc3)ccc21	-0.5%	-0.9	10µM*	14.5%	-3.1%[57.5 µM]
O=[N+]([O-])c1ccc(COc2ccccc2/C=N/O)cc1	-7.2%	-5.3	10µM*	?	-7.5%
CC(=O)N[C@@H](Cc1c[nH]c2ccccc12)C(=O)NC1CCCCCC1	nt	0.2	nt	nt	nt
COc1cc(Cl)ccc1OCc1cc(C(=O)N2C[C@@H]3CCC[C@H]2C3)no1	-4.3%	1.0	?	?	i
COc1cc(NC(=O)c2ccccc2Cl)ccc1NC(=O)c1cccs1	8.6%	-9.8	6.31µM*	-4.2%	-21.3%
COc1ccc(-c2nnc(SCc3ccccn3)n2C)cc1	-12.2%[11.4 µM]	-1.0	12.6µM*	28.4%	i
SMILES	RGS4 inh	LDHA block	BRCA1 expr act	p53 reactivation	PTHR1 ag
CN(CC(=O)N1CCCCCC1)S(=O)(=O)c1ccc(F)cc1	4.3%	-2.5	10µM*	8.5%	-4.7%
Cc1ccc(C(=O)C(C#N)C(=O)NCc2ccccc2)cc1C (configuration not stated)	nt	2.4	nt	nt	nt
CC(=O)c1ccc(OCc2cc(C(=O)N(C)CCOc3ccc(C)cc3)no2)cc1	-32.0%	-12.1	3.98µM*	5.5%	-35.4%
COCCn1c(C)cc(C(=O)COC(=O)c2ccc3ncsc3c2)c1C	-77.0%[11.4 µM]	-2.7	11.2µM*	?	-12.9%[57.5 µM]
CCCCCc1ccc(-c2ccc(OC)cc2)nc1	-17.8%	-1.3	8.91µM*	0.0%	-9.3%
CC(=O)NC1(C(F)(F)F)C(=O)Nc2c1c(=O)[nH]c(=O)n2Cc1ccccc1 (configuration not stated)	nt	-3.5	nt	nt	nt
